Assay outcomes (PubChem BioAssay)
In the library only some 4.8% were active in any assay of this set; here they are far more common.
hgDAF-12 ag: hgDAF-12 agonism, primary luciferase screen; HEK293 GAL4-hgDAF12 UAS-luciferase reporter, agonist luminescence; normalized to butyrate control; activation, % at 6.8 µM; 370,000 compounds, 1.8% hits; AID 687014;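 active means activation above a cutoff set at the mean of all screened compounds plus 3 SD, cut at about 10% in these data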;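 further: 0% = DMSO wells and 100% = sodium butyrate wells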
hcDAF12 agonist: H. contortus DAF-12 activation, primary screen; HEK293 hcDAF-12 lit1-tk-luc reporter, luminescence; 0% DMSO, 100% Δ7-dafachronic acid; activation, % at 6.8 µM; 370,000 compounds, 1.4% hits; AID 652067;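 active means activation above the mean of all tested compounds plus 3 SD, cut at about 5.5% in these data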;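 further: 100% = response to 3 µM Δ7-dafachronic acid high control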
DAX1 inh-1: inhibitors of DAX1 repression of SF-1 activated StAR promoter | HEK293T StAR-luciferase reporter, SF-1/DAX-1 repression relief | inhibition, % at 6.8 µM | 370,000 compounds, 1.1% hits;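 active means inhibition above the mean over all tested compounds plus 3 SD, cut at about 3.6% in these data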;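 further: 0% = DAX-1 cells with DMSO and 100% = cells lacking DAX-1 with DMSO; higher inhibition means more luminescence from relief of DAX-1 repression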
SMARCA2 activ: activators of SMARCA2 function; 370,000 compounds, 1% hits; activation, % at 9.1 µM; MG213 cells, MMTV-luciferase reporter, dexamethasone, overnight; AID 652017; in the data active means activation above about 7.8%;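 further: 0% = vehicle wells and 100% = reference activator wells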
ssDAF-12 act: activates DAF-12 receptor from parasite S. stercoralis; 370,000 compounds, 1% hits; activation, % at 6.8 µM; HEK293 ssDAF-12/GRIP1 lit1-tk-luc reporter, luminescence; % of 3 µM dafachronic acid response; AID 652126;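 active means activation above the mean over all tested compounds plus 3 SD, cut at about 0.9% in these data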;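 further: 0% = DMSO-only wells and 100% = 3 µM delta7-dafachronic acid wells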
DAX1 inh-2: inhibitors of human orphan nuclear receptor DAX1 (NR0B1); P51843; HEK293 Gal4-DAX1 luciferase reporter, luminescence; inhibition, % at 6.75 µM; 340,000 compounds, 0.99% hits;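 active means inhibition above the mean over all tested compounds plus 3 SD, cut at about 4.2% in these data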;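 further: 0% = DAX1-transfected cells with DMSO and 100% = empty-vector control cells with DMSO; inhibition shows as a rise in luminescence from relieved DAX1 repression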
hgDAF12 ag: confirmation of H. glycines DAF-12 agonists; shares compounds with hgDAF-12 ag; HEK293 GAL4-hgDAF12 luciferase reporter, agonist mode; percent of butyrate response; activation, % at 6.8 µM; 3,300 compounds, 80% hits;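 active means mean activation over triplicate wells above the hit cutoff derived from the earlier primary screen, cut at about 11% in these data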;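 further: 0% = DMSO low control and 100% = 2 mM sodium butyrate high control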
LXR ag 2: counter-screen for DAF-12 agonists: agonists of human LXR-beta | activation, % at 6.8 µM | 3,300 tested, under 10 active | shares compounds with hgDAF-12 ag | HEK293 Gal4-LXR luciferase reporter, 24 h;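 active means mean activation of the triplicate above a set limit carried over from the primary screen, none filed active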
Target sequence (P55055 whole entry, looked up, the tested form may be a part): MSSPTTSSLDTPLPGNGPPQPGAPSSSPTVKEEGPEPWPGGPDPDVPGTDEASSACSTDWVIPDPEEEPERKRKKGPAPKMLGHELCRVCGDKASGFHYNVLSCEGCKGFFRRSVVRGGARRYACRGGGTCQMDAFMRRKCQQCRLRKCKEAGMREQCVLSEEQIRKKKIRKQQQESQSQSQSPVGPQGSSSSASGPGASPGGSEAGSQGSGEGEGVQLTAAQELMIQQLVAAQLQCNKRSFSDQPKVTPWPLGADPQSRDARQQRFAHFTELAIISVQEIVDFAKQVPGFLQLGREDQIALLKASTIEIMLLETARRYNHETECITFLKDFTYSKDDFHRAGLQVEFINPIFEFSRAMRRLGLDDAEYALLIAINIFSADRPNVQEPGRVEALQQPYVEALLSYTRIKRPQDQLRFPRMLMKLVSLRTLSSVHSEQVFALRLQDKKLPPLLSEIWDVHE
Numbers without * were called inactive; nt = no result shown.

SMILES | hgDAF-12 ag | hcDAF12 agonist | DAX1 inh-1 | SMARCA2 activ | ssDAF-12 act | DAX1 inh-2 | hgDAF12 ag | LXR ag 2
CC(=O)c1c(C)nc(Nc2nc(C)c3cc(C)ccc3n2)nc1C | -1.6 | 0.1 | -0.1 | -0.3 | -2.3 | -0.9 | nt | nt
CCC(O)(C(=O)Nc1ccccc1C(F)(F)F)c1ccccc1OC (stereo not given) | 1.2 | -0.1 | 0.0 | -1.1 | -1.1 | 0.0 | nt | nt
Nn1c(SCC(=O)Nc2nccs2)nnc1-c1cc(-c2ccc(F)cc2)n[nH]1 | 3.0 | 0.3 | 1.0 | -2.4 | -1.4 | nt | nt | nt
Cc1ccc(-c2nnc(-c3ccc4ccccc4c3)o2)cc1 | 6.5 | 3.2 | 0.7 | 3.0 | -0.4 | 2.3 | nt | nt
CCOC(=O)c1ccc(NC(=O)Cn2ncc(Cl)c(Cl)c2=O)cc1 | -11.6 | -1.8 | -1.7 | -10.7 | -1.9 | -0.3 | nt | nt
CCOC(=O)c1sc(NC(=O)c2ccc(CC)s2)nc1C | 6.0 | 0.4 | 1.9 | 2.5 | -0.8 | 0.4 | nt | nt
Oc1c(C=NCc2ccccc2)sc2ccccc12 | 15.4* | 4.0 | 1.1 | 2.0 | -0.2 | 11.9* | 16.0* | 0.3
N#CC1=C(N)Oc2n[nH]c(-c3ccc(F)cc3)c2C1c1cccc(OC(=O)N2CCOCC2)c1 (stereo not given) | 2.5 | 1.6 | -0.2 | 0.4 | -0.9 | 0.1 | nt | nt
O=C(CCl)Nc1ccccc1C(=O)Nc1ccc2c(c1)OCO2 | 19.1* | 4.7 | 0.5 | -3.2 | 0.1 | -1.3 | 7.5 | 0.7
O=C(O)c1ccc2c(c1)C(=O)N(c1cccc(-c3nc4ccccc4s3)c1)C2=O | 15.6* | 0.1 | 1.1 | 2.6 | -0.9 | 0.6 | 3.1 | 0.1
O=C(NCC1CC1)c1ccc2c3n(nc2c1)-c1ccccc1CO3 | 14.1* | 4.2 | 3.1 | 6.9 | 0.7 | -1.5 | 17.2* | 1.0
c1ccc(-c2csc(NC3CCCCC3)n2)cc1 | 19.7* | 3.6 | 2.7 | 3.4 | 0.2 | 1.4 | 24.5* | 1.0
Cc1cc(=O)oc2cc(OCC(=O)Nc3nccs3)ccc12 | 19.5* | 5.4 | 1.9 | 3.1 | 0.1 | 1.0 | 17.8* | 0.7
C/C(CCc1ccccc1)=N\NC(=O)c1ccccc1 | 13.9* | 1.0 | 1.9 | 5.3 | 0.1 | 1.4 | 3.0 | 0.1
CC12CCC(C(=O)N(NC(=O)c3ccc(O)cc3)C1=O)C2(C)C (stereo not given) | -0.4 | -2.6 | 0.4 | 0.1 | -1.6 | 1.0 | nt | nt
COc1cccc(C(=O)Nc2ccc3c(c2)OCO3)c1OC | 13.9* | 5.8* | 1.4 | 3.3 | 0.8 | 1.1 | 14.2* | 0.6
COc1cccc(COc2ccc3c(C)cc(=O)oc3c2)c1 | 16.5* | 2.7 | 2.7 | 4.3 | -0.2 | 3.2 | 14.3* | 0.6
Cc1ccc(/C=C/C(=O)c2ccc(C)cc2)cc1 | 3.0 | -1.4 | 0.1 | 3.8 | -0.8 | -1.0 | nt | nt
CCCn1c(SCC(=O)N2CCc3ccccc3C2)nc2c1c(=O)n(C)c(=O)n2C | -1.1 | -0.1 | -0.1 | -1.9 | -1.0 | 0.1 | nt | nt
N#Cc1c(N)nc(N)nc1Nc1ccc(Br)cc1 | 17.2* | 4.1 | 2.1 | 4.7 | 0.0 | 2.5 | 18.1* | 0.8
Cc1ccc(CSc2nnc(NC(=O)C3COc4ccccc4O3)s2)cc1 (stereo not given) | 1.0 | -0.7 | 1.3 | -0.9 | -0.2 | 0.1 | nt | nt
COC(=O)c1c(NC(=O)COC(=O)c2ccc(Cl)cc2[N+](=O)[O-])sc2c1CCCCC2 | 1.1 | 2.1 | -0.3 | 3.0 | -1.1 | 0.2 | nt | nt
COc1ccc(C(=O)Nc2ccc([N+](=O)[O-])cn2)c(OC)c1 | 18.7* | 4.5 | 2.8 | 6.7 | 0.4 | 3.6 | 19.7* | 1.0
COC(=O)[C@]12C[C@H](CC(=O)NCc3cccc(C(F)(F)F)c3)C(=O)N(Cc3cccc4ccccc34)C1=C[C@H](C1CCCC1)O[C@@H]2C | 2.0 | 0.6 | -1.3 | -6.4 | -1.4 | nt | nt | nt
C=CCNc1sc(C(=O)c2ccccc2)c(N)c1-c1nc2ccccc2s1 | nt | nt | nt | nt | nt | 1.0 | nt | nt
